# Reference: PubChem BioAssay (NCATS)
# Several values for one entry are separate records, joined by “and”; a condition that tells them apart may be missing. Equal entries are not always repeated. Inconclusive results are not listed. Entries that show only a call come without a potency. Activity calls are given as the source filed them. Unless noted, calls come from the whole dose curve; as a rule, active = well fitted curve in the direction sought with a large enough effect; inconclusive = small, poorly fitted or top-dose-only effect, or another doubt; inactive = no such curve, though single readings can be large; an effect the other way counts as inactive or inconclusive.
# What was measured:
# [1] = Cell Viability - BJ (AID 421; calls by dose curve;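 note: potency is the fitted concentration of half-maximal effect; cells exposed to compound for 40 hours at 37 °C before readout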); settings: BJ fibroblast viability, qHTS
# Procedure, shortened: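 Quantitative HTS: ATP depletion in BJ cells after 40 hr compound exposure in complete culture medium, detected with CellTiter-Glo; AC50 from standard Hill fits.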
# [2] = Cell Viability - Jurkat (AID 426;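 active = dose-dependent loss of cell ATP signal giving a full or clear fitted curve, ranked by lower potency value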;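 note: potency is the fitted concentration of half-maximal effect; cells exposed to compound for 40 hours at 37 °C before ATP read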); settings: qHTS
# Procedure, shortened: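 Seed 5000 Jurkat E6-1 cells/well; add compound; incubate 40 hr at 37 °C; add CellTiter-Glo; wait 20 min at room temperature; read luminescence. Fit concentration-response with Hill equation for AC50.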
# [3] = Cell Viability - Hek293 (AID 427;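 active = compounds whose dose-response curve shows a full or clear partial loss of cell viability, called from curve shape rather than a numeric limit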;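 note: potency is the fitted concentration of half-maximal effect; cells exposed to compound for 40 hours at 37 °C before reading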); settings: qHTS
# Procedure, shortened: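 AC50 values derive from Hill-modelled concentration-response of ATP-based luminescence, normalized between DMSO-only and 100 uM tamoxifen controls. Cells were exposed in complete culture medium for 40 hr at 37 °C before detection.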
# [4] = Cell Viability - SK-N-SH (AID 435; calls by dose curve;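 note: potency is the fitted concentration of half-maximal effect; compound exposure lasted 40 h at 37 °C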); settings: SK-N-SH neuroblastoma cell viability qHTS
# Procedure, shortened: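 CellTiter-Glo ATP luminescence, 20 min RT read; cells pre-plated 5 hr, compound 40 hr at 37 °C, 1500 cells/well, complete medium. Normalized DMSO = 0, 100 uM tamoxifen = 100% inhibition; Hill-fit AC50.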
# [5] = Cell Viability - HUV-EC-C (AID 542); settings: HUV-EC-C endothelial cell viability, qHTS; series mostly up to 92.2 µM;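 note: cells exposed to compound for 40 hours; nearly all actives have a fitted effect of over 35% in size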
# Procedure, shortened: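 Decrease in cellular ATP, quantified by luciferase luminescence, reflects toxicity in normal human vascular endothelial HUV-EC-C cells given compound for 40 hr in complete culture medium. Values are AC50s from concentration-response curves.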
# [6] = Cell Viability - H-4-II-E (AID 543); settings: H-4-II-E rat hepatoma viability; series mostly up to 92.2 µM;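 note: cells exposed to compound for 40 hours; nearly all actives have a fitted effect of over 35% in size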
# Procedure, shortened: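 Here, cytotoxicity is measured in the rat hepatoma line H-4-II-E as loss of intracellular ATP after 40 hr compound treatment, detected by luciferase luminescence.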
# [7] = Cell Viability - Renal Proximal Tubule (AID 545); settings: renal proximal tubule cells viability; series mostly up to 91.7 µM;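 note: cells exposed to compound for 40 hours; nearly all actives have a fitted effect of over 40% in size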
# Procedure, shortened: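 Rat kidney proximal tubule cells, freshly isolated; 1000 cells/well, 5 hr settle, compound 40 hr 37 °C. CellTiter-Glo 20 min RT, luminescence read. AC50 by standard Hill fit.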
# [8] = Cell Viability - LYMP2-015 (AID 971); settings: LYMP2-015 lymphoblastoid cell viability; series mostly up to 92.2 µM;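 note: cells exposed to compound for 24 h; nearly all actives have a fitted effect of over 55% in size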
# Procedure, shortened: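 Acute toxicity was scored as a concentration-dependent drop in intracellular ATP in lymphoblastoid cells after 24 hr compound exposure in complete medium. Detection used CellTiter-Glo luciferase luminescence.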
# [9] = Cell Viability - LYMP2-019 (AID 973); settings: LYMP2-019 lymphoblastoid cell line viability; series mostly up to 92.2 µM;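 note: cells exposed to compound for 24 h at 37 °C; nearly all actives have a fitted effect of over 55% in size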
# Procedure, shortened: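 Cells plated at 2500/well and allowed 5 hr at 37 C before compound addition. After 24 hr incubation, CellTiter-Glo reagent was added, plates sat 30 min at room temperature, and luminescence was recorded.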
# [10] = Cell Viability - LYMP2-012 (AID 982); settings: LYMP2-012 lymphoblastoid cell viability qHTS; series mostly up to 92.2 µM;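 note: cellular ATP by luciferase luminescence where a drop means cytotoxicity; cells exposed to compound for one day before reading; nearly all actives have a fitted effect of over 55% in size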
# [11] = Cell Viability - LYMP2-020 (AID 986); settings: series mostly up to 92.2 µM;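 note: cells exposed to compound for 24 h at 37 °C; nearly all actives have a fitted effect of over 55% in size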
# Procedure, shortened: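 Acute cytotoxicity in a human lymphoblastoid line is scored as a concentration-dependent fall in cellular ATP after 24 hr at 37 C in complete medium. The positive control is tetraoctylammonium bromide, and potency is given as Hill-fit AC50.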
# [12] = Cell Viability - LYMP2-022 (AID 987); settings: LYMP2-022 lymphoblastoid cell viability; series mostly up to 92.2 µM; note: nearly all actives have a fitted effect of over 55% in size
# Procedure, shortened: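 Acute toxicity in a human lymphoblastoid line is scored as decreased intracellular ATP after 24 hr compound treatment at 37 C. ATP is measured by CellTiter-Glo luminescence; curves are fitted with the Hill equation to give AC50.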
# [13] = Cell Viability - LYMP2-026 (AID 989); settings: LYMP2-026 lymphoblastoid cell viability, qHTS; series mostly up to 92.2 µM;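 note: cells exposed to compound for 24 h at 37 °C; nearly all actives have a fitted effect of over 50% in size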
# Procedure, shortened: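 Concentration-dependent loss of intracellular ATP in human lymphoblastoid cells after 24 hr at 37 C, quantified by luciferase luminescence. AC50 derived from standard Hill equation.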
# [14] = Cell Viability - LYMP1-002 - Assay at 40 hr (AID 994); settings: LYMP1-002 lymphoblastoid cell viability; series mostly up to 92.2 µM; note: nearly all actives have a fitted effect of over 60% in size
# Procedure, shortened: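 Viability in the human lymphoblastoid line was measured as intracellular ATP via CellTiter-Glo after 40 hr compound exposure. Tetraoctylammonium bromide served as positive control.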
# [15] = qHTS assay for small molecule agonists of retinoid X receptor alpha signaling (AID 588544; calls by dose curve); settings: HEK293T RXRa-UAS-bla, beta-lactamase reporter, 18 h; 530 nm emission
# [16] = target: Retinoic acid receptor RXR-alpha (Homo sapiens) (UniProt P19793); assay: as above; settings: HEK293T RXRa-UAS-bla, beta-lactamase reporter, 18 h; series mostly up to 76.7 µM
# Sequence of Retinoic acid receptor RXR-alpha (Homo sapiens) (P19793 whole entry, looked up): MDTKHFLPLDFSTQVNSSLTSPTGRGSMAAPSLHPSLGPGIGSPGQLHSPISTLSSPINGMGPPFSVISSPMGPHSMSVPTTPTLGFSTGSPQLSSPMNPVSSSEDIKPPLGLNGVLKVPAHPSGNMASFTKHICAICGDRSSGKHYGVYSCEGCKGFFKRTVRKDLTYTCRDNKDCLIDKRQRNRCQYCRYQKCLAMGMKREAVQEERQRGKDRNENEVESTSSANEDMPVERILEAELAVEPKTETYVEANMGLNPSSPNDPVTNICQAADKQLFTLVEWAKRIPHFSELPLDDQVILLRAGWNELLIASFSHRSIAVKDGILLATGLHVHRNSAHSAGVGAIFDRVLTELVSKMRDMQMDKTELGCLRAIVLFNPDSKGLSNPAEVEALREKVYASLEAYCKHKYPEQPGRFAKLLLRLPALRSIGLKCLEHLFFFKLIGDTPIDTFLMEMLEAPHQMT
# [17] = target: Thyroid hormone receptor beta (Homo sapiens) (UniProt P10828); assay: qHTS assay for small molecule agonists of thyroid hormone receptor beta signaling (AID 588545; calls by dose curve); settings: TR-UAS-bla GripTite HEK 293, beta-lactamase ratio, agonist mode, 18 h; series mostly up to 76.7 µM
# Sequence of Thyroid hormone receptor beta (Homo sapiens) (P10828 whole entry, looked up): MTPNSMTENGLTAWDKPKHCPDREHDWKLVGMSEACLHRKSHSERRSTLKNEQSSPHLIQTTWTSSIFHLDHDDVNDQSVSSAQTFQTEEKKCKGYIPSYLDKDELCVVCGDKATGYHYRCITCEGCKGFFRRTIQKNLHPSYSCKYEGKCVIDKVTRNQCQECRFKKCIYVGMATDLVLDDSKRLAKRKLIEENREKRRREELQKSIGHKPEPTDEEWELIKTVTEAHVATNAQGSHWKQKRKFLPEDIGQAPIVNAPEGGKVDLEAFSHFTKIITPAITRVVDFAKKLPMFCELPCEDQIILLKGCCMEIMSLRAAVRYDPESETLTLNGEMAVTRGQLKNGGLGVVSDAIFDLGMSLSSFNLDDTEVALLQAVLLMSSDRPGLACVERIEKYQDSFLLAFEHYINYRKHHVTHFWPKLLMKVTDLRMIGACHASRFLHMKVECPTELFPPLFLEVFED
# Procedure, shortened: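 Beta-lactamase reporter activity under TR response element control is measured in HEK 293 cells after 18 hrs compound exposure. Signal is ratiometric CCF4 fluorescence, 460/530 nm.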
# [18] = qHTS assay for small molecule antagonists of retinoid X receptor alpha signaling (AID 588546; active = well fitted inhibition curve with a large enough effect in the signal ratio, with a control signal flat, not every such curve was filed as active; the % refers to the signal ratio;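 note: cells stimulated with 9-cis-retinoic acid as agonist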); settings: HEK293T RXRa-UAS-bla, beta-lactamase ratio, antagonist mode; measured here: W530 green channel, cytotoxicity proxy
# Procedure, shortened: (§1)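 Beta-lactamase reporter inhibition, read as CCF4 fluorescence ratio (ex 405, em 460/530 nm) after 2 h at RT. HEK293T UAS-bla cells, 2500/well, were stimulated with 9-cis-RA at 500 or 100 nM final alongside test compound for 18 h at 37 C.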
# [19] = target: Retinoic acid receptor RXR-alpha (Homo sapiens) (UniProt P19793); assay: as above; settings: HEK293T RXRa-UAS-bla, beta-lactamase ratio, antagonist mode
# Procedure, shortened: as §1
# [20] = target: Voltage-gated inwardly rectifying potassium channel KCNH2 (Homo sapiens) (UniProt Q12809); assay: qHTS Assay for Small Molecule Inhibitors of the Human hERG Channel Activity (AID 588834); settings: U2OS BacMam hERG, FluxOR thallium flux fluorescence; series mostly up to 92.2 µM;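 note: lower thallium flux fluorescence means stronger hERG block; nearly all actives have a fitted effect of over 50% in size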; note: potency is the fitted concentration of half-maximal effect
# Sequence of Voltage-gated inwardly rectifying potassium channel KCNH2 (Homo sapiens) (Q12809 whole entry, looked up): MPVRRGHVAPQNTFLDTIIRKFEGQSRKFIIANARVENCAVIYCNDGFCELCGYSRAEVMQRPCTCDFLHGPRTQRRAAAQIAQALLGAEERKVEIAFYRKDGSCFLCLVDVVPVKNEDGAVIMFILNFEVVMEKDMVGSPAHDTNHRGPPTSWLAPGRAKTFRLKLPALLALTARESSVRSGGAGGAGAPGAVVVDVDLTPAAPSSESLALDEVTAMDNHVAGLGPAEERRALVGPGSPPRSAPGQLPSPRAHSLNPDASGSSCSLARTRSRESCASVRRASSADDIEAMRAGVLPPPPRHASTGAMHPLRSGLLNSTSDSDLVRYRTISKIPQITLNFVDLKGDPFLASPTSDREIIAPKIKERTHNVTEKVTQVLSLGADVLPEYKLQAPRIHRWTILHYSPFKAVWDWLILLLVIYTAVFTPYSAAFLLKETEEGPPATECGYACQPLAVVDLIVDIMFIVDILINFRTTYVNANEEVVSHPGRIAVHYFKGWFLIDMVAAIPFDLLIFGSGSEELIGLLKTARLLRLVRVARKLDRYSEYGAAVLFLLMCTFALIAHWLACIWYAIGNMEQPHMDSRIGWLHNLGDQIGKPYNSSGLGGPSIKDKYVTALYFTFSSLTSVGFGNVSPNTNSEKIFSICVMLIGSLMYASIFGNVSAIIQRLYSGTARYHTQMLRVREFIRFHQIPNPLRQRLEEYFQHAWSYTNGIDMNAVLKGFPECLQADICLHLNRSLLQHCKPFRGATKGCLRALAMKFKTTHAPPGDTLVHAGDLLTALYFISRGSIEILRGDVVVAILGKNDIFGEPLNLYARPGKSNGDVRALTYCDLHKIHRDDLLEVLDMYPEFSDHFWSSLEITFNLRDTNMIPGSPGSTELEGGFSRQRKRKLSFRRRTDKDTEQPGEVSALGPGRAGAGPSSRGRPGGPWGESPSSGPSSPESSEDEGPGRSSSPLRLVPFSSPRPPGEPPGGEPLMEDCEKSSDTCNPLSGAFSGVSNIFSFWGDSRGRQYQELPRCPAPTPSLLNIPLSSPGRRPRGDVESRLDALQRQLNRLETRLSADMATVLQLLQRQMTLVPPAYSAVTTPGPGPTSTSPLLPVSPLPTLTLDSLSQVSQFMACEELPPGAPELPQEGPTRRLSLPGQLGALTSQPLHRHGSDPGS
# Procedure, shortened: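 Concentration-response qHTS measuring drop in thallium-sensitive dye signal. U2OS cells carrying BacMam hERG; compound exposure ~10 min, then stimulation buffer and 2 min read at 1 sec intervals.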
Structure (SMILES),Potency [1],Potency [2],Potency [3],Potency [4],Potency [5],Potency [6],outcome [7],Potency [8],Potency [9],Potency [10],Potency [11],Potency [12],Potency [13],Potency [14],max response [15],outcome [16],Potency [17],max response [18],max response [19],Potency [20]
CC(C#N)CCC#N (stereo unspecified),> 92 µM (inactive),> 92 µM (inactive),> 92 µM (inactive),> 92 µM (inactive),inactive,inactive,inactive,inactive,inactive,inactive,inactive,inactive,inactive,inactive,-11.4%,inactive,inactive,-1.82%,-1.63% (inactive),inactive
CCOS(C)(=O)=O,> 92 µM (inactive),> 92 µM (inactive),> 92 µM (inactive),> 92 µM (inactive),inactive,inactive,inactive,inactive,inactive,inactive,inactive,inactive,inactive,inactive,-9.22%,inactive,,-8.7%,-0.383% (inactive),inactive
Cc1ccc(N)cc1N,> 92 µM (inactive),> 92 µM (inactive),> 92 µM (inactive),> 92 µM (inactive),inactive,inactive,inactive,inactive,inactive,inactive,inactive,inactive,inactive,inactive,-4.9% and 16.6%,inactive,inactive,-0.584% and 0.527%,9.25% (inactive) and -0.891% (inactive),inactive
N#CCBr,> 92 µM (inactive),> 92 µM (inactive),> 92 µM (inactive),> 92 µM (inactive),inactive,inactive,inactive,inactive,inactive,inactive,inactive,inactive,inactive,inactive,-6.36%,inactive,inactive,1.14%,-1.67% (inactive),inactive
CCOC(=O)C1OC1(C)c1ccccc1 (stereo unspecified),> 92 µM (inactive),> 92 µM (inactive),> 92 µM (inactive),> 92 µM (inactive),inactive,inactive,inactive,inactive,inactive,inactive,inactive,inactive,inactive,inactive,-8.71%,inactive,,1.36%,-0.211% (inactive),inactive
O=C(O)c1cc(Cl)ccc1Cl,> 92 µM (inactive),> 92 µM (inactive),> 92 µM (inactive),> 92 µM (inactive),inactive,inactive,inactive,inactive,inactive,inactive,inactive,inactive,inactive,inactive,-6.74%,inactive,inactive,-9.46%,-2.77% (inactive),inactive
O=P(OCCCl)(OCCCl)OCCCl,> 92 µM (inactive),> 92 µM (inactive),> 92 µM (inactive),> 92 µM (inactive),inactive,inactive,inactive,inactive,inactive,inactive,inactive,inactive,inactive,inactive,-20%,inactive,inactive,-9.97%,7.26% (inactive),inactive
CCCCOCC1CO1 (stereo unspecified),> 92 µM (inactive),> 92 µM (inactive),> 92 µM (inactive),> 92 µM (inactive),inactive,inactive,inactive,inactive,inactive,inactive,inactive,inactive,inactive,inactive,5.09%,inactive,inactive,12.9%,20.3% (inactive),inactive
ClCCOCCCl,> 92 µM (inactive),> 92 µM (inactive),> 92 µM (inactive),> 92 µM (inactive),inactive,inactive,inactive,inactive,inactive,inactive,inactive,inactive,inactive,inactive,0.666%,inactive,inactive,8.9%,4.16% (inactive),inactive
BrCCc1ccccc1,> 92 µM (inactive),> 92 µM (inactive),> 92 µM (inactive),> 92 µM (inactive),inactive,inactive,inactive,inactive,inactive,inactive,inactive,inactive,inactive,inactive,1.56%,inactive,inactive,2.46%,9.1% (inactive),inactive
Brc1cccc(-c2ccccc2)c1,> 92 µM (inactive),> 92 µM (inactive),> 92 µM (inactive),> 92 µM (inactive),inactive,inactive,inactive,inactive,inactive,inactive,inactive,inactive,inactive,inactive,-12%,inactive,inactive,,,35.5 µM (active)
O=C(O)CCl,> 92 µM (inactive),> 92 µM (inactive),> 92 µM (inactive),> 92 µM (inactive),inactive,inactive,inactive,inactive,inactive,inactive,inactive,inactive,inactive,inactive,-10.2%,inactive,inactive,1.14%,-2.41% (inactive),inactive
